# HPGD inh = qHTS Assay for Inhibitors of HPGD (15-Hydroxyprostaglandin Dehydrogenase); Potency, µM, actives largely listed as inhibitors; AID 894, 2007; 4.3% of 150,000 active; 15-hydroxyprostaglandin dehydrogenase [NAD(+)] (Homo sapiens), P15428; purified HPGD, NADH fluorescence kinetic, PGE2 substrate; active = well fitted inhibition curve with a large enough effect, not every such curve was filed as active; inconclusive = small, poorly fitted or top-dose-only effect, or another doubt; inactive = no such curve, though single readings can be large or run the other way
# Target sequence (P15428 whole entry, looked up): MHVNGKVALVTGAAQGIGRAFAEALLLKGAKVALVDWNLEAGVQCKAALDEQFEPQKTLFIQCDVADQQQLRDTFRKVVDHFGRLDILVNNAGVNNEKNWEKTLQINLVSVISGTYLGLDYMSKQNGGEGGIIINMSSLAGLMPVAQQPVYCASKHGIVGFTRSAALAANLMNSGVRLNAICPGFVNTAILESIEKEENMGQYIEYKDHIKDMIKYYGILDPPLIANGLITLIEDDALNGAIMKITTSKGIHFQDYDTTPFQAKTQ
#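 NADH formation kinetics: reaction with 30 uM PGE2 and 1 mM NAD+ (final), 20 nM enzyme, Tris-HCl pH 8 with Tween 20, after 15 min compound preincubation at room temperature. Fluorescence change, last versus first of five reads.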
# JMJD2E inh = qHTS Assay for Inhibitors of Human Jumonji Domain Containing 2E (JMJD2E) | Lysine-specific demethylase 4E (Homo sapiens), B2RXH2 | JMJD2E catalytic domain, FDH-coupled NADH fluorescence (FDH is formaldehyde dehydrogenase) | Potency, µM (highest dose often 57.1 µM), actives largely listed as inhibitors | 1.6% of 230,000 active | AID 2147, 2009; active = well fitted inhibition curve with a large enough effect, not every such curve was filed as active; inconclusive = small, poorly fitted or top-dose-only effect, or another doubt; inactive = no such curve, though single readings can be large or run the other way; also: nearly all actives have a fitted effect of over 50% in size
# Target sequence (B2RXH2 1-337 limits assumed): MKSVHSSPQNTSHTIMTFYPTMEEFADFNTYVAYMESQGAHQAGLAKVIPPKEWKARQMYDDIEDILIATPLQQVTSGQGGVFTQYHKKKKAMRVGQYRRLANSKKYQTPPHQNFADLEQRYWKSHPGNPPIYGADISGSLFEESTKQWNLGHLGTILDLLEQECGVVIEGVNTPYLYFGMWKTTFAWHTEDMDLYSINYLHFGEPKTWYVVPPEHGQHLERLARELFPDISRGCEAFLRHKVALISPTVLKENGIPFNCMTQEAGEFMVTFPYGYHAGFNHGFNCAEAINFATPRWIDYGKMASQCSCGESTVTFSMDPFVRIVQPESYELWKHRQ
# HTT cytoprotect = qHTS Multiplex Assay to Identify Dual Action Probes in a Cell Model of Huntington: Cytoprotection (ATP); PC12 HTT-Q103 induced, cytoprotection, ATP luminescence, 40 h; Potency, µM (doses to about 56.4 µM), hits mostly activators; 0.14% of 230,000 active; AID 1471, 2008; also: nearly all actives have a fitted effect of over 45% in size
#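 Compounds added alongside 100 nM tebufenozide, which induces toxic Q103 huntingtin exon 1-GFP in stable PC12 cells; surviving cells quantified by luminescent ATP measurement. Medium: phenol red-free DMEM, 5% equine and 5% calf serum.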
# ALDH1A1 block = qHTS Assay for Inhibitors of Aldehyde Dehydrogenase 1 (ALDH1A1); Aldehyde dehydrogenase 1A1 (Homo sapiens), P00352; AID 1030, 2008; 7.3% of 220,000 active; Purified ALDH1A1, NADH fluorescence, propionaldehyde substrate; Potency, µM (highest dose often 75.3 µM), usual class: inhibitors; active = well fitted inhibition curve with a large enough effect, not every such curve was filed as active; inconclusive = small, poorly fitted or top-dose-only effect, or another doubt; inactive = no such curve, though single readings can be large or run the other way
# HttQ103 aggreg = qHTS Multiplex Assay to Identify Dual Action Probes in a Cell Model of Huntington: Aggregate Formation (GFP); Potency, µM (highest dose often 46.1 µM), actives largely listed as inhibitors; PC12 HttQ103-GFP aggregates, Acumen cytometry, 40 h; 1.1% of 220,000 active; also: nearly all actives have a fitted effect of over 60% in size
#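 PC12 cells with ecdysone-inducible HTT exon1 Q103-GFP, induced by 100 nM tebufenozide, given compounds in a concentration series. GFP aggregates (1–25 um, 6 SD above background) counted in lysates by laser-scanning cytometry, 488 nm excitation.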
# CBFb-RUNX1 inh = qHTS Assay for Compounds Blocking the Interaction Between CBF-beta and RUNX1 for the Treatment of Acute Myeloid Leukemia; Runt-related transcription factor 1 (Homo sapiens) + Core-binding factor subunit beta …; AlphaScreen CBFb-His/RUNX1-biotin binding, biochemical; Potency, µM (doses to about 59.8 µM), usual class: inhibitors; 230,000 tested, under 10 active; AID 1477, 2009
#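 Bead-based AlphaScreen assay; binding partners His-tagged CBF-beta and biotinylated RUNX1 at 30 nM each. Compound exposure 15 min after a 20-min protein preincubation; bead step 90 min; all steps at room temperature.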
# Numbers stand for hits; – = inactive; ? = inconclusive; · = no result given; [ ] = dose if it differs, or a comment. A selection: hits, their analogues and other compounds. The true share with any hit is near 9.8%. Unless noted, calls follow the shape of the dose curve; as a rule, active = well fitted curve in the direction sought with a large enough effect; inconclusive = small, poorly fitted or top-dose-only effect, or another doubt; inactive = no such curve, though single readings can be large; an effect the other way counts as inactive or inconclusive.
SMILES,HPGD inh,JMJD2E inh,HTT cytoprotect,ALDH1A1 block,HttQ103 aggreg,CBFb-RUNX1 inh
CC(=O)OCCNc1cc(Sc2nc3ccccc3[nH]2)c2nonc2c1[N+](=O)[O-],3.2µM,–,–[10 µM],–,?,–
C[C@@H](CCC(=O)O)C(=O)O,–,·,–[10 µM],–[13.5 µM],·,·
CCOC(=O)C1=C(C)NC(=S)NC1c1ccsc1 (stereo unspecified),·,–,–,7.08µM,–,–
O=C(Nc1ccc(N2CCCC2)c(Cl)c1)c1cccnc1,–,–,–[10 µM],8.9µM,–,–
CC(C)(C)C(=O)Nc1ccc(C(=O)N/N=C/c2ccccc2OC(=O)c2ccc(Cl)cc2)cc1,–,–,–[10 µM],–,?,–
O=S1(=O)C=CC(c2ccccc2)C1 (stereo unspecified),·,–,–[10 µM],·,–[9.22 µM],–
O=C1CN(C(=O)COC(=O)CCNS(=O)(=O)c2ccc(Cl)cc2)c2ccccc2N1,·,–,–[10 µM],·,–[9.22 µM],–
CC1(N(O)/C=C2\C=CC=CC2=O)CCCCC1=O (stereo unspecified),·,–,–[10 µM],·,–[9.22 µM],–
CSc1ccc(Cl)c(C(=O)NCC(C)C)c1,–,–,–[0.074 µM],–,2µM,–
CN(C)c1ccc(CN(C(=O)COc2ccc(F)cc2)C2CCS(=O)(=O)C2)cc1 (stereo unspecified),–,–,–[0.074 µM],?,–,–
CC(C)CCC[C@@H](C)[C@@H]1CC[C@@H]2[C@H]3CC[C@H]4C[C@@H](N)CC[C@@]4(C)[C@@H]3CC[C@]21C,–,·,–[10 µM],–[13.5 µM],·,·
COc1ccccc1C(=O)NC(=Nc1nc2ccccc2o1)NC(=O)c1ccccc1OC,–,–,–[10 µM],–,10µM,–
Cc1oc2ccccc2c1CC(=O)NCCCN(C)C,·,–,–[10 µM],·,–[9.22 µM],–
CCOc1ccccc1C(=O)N[C@H](C(=O)Nc1cc(S(=O)(=O)N(C)C)ccc1OC)C(C)C,·,–,–,10µM,–,–
CCOC(=O)c1nn(-c2ccccc2)c(=O)cc1SC1CCCCC1,·,–,–[1.9 µM],?,–[9.22 µM],–
O=C(Oc1cccc(C(=S)N2CCCCC2)c1)c1ccccc1,·,–,–,2.5µM,–,–
CC(=O)c1c(C)[nH]c(C(=O)OCCCCN2C(=O)c3ccccc3C2=O)c1C,–,–,–,?,2.82µM,–
CC(C)(C)C1=CC(=O)C(=O)C(C(C)(C)C)=C1,4µM,–,·,2.8µM,–,–
CCC(=Nc1ccccc1O)C1=C(O)CC(c2ccccc2)CC1=O (stereo unspecified),·,25µM,–[10 µM],·,–[9.22 µM],–
COCOc1ccc(OC)cc1C(=O)C1O[C@H]1c1ccc(OC)c(Br)c1 (stereo partly specified),–,?,–,?,·,–
CC(=O)NC(c1ccco1)c1ccc2cccnc2c1O (stereo unspecified),–,25.1µM,–,–,3.55µM,–
Brc1ccc(-c2nnc3n2CCCCC3)cc1,7.1µM,–,–[10 µM],13µM,–,–
CC(C)N(C(=O)Cn1cc(SCC(N)=O)c2ccccc21)C(C)C,·,–,–,–,–,–
O=C(C[n+]1cccc(CO)c1)Nc1nc2ccccc2s1,·,10µM,–[10 µM],–,–[9.22 µM],–
Cc1onc(-c2c(F)cccc2Cl)c1C(=O)NC(=S)Nc1c(C)n(C)n(-c2ccccc2)c1=O,·,–,–,–,–[9.22 µM],–
SMILES,HPGD inh,JMJD2E inh,HTT cytoprotect,ALDH1A1 block,HttQ103 aggreg,CBFb-RUNX1 inh
CC(=O)Nc1nonc1-c1nc2ccccc2n1CCC#N,–,?,–[10 µM],?,–,–
NS(=O)(=O)c1ccc(NC(=O)Nc2ccc(C(F)(F)F)cc2)cc1,·,–,–[10 µM],–,–[9.22 µM],–
COc1cccc(C(=O)NCCC2=CCCCC2)c1,14µM,–,–,?,–,–
Cc1cc(C)c[n+](-c2[nH]c(=O)sc2/C=N/NC([S-])=Nc2ccccc2)c1,28µM,–,–[10 µM],?,–,–
Cc1ccc(N2C(=O)[C@@H]3[C@H](C2=O)C2c4ccccc4C=CN2[C@@H]3C(=O)c2ccco2)c(C)c1 (stereo partly specified),35µM,?,–[0.074 µM],7.9µM,–,–
CCOC(=O)C1C(=O)CC(C)(O)C(C(=O)OCC)C1c1ccc(OC)cc1 (stereo unspecified),–,–,–,–,–,–
Cc1ccc(C2OCC3(CO2)COC(c2ccc(C)cc2)OC3)cc1 (stereo unspecified),–,–,–[10 µM],–,–,–
CCOc1ccc2oc(-c3ccccc3)c(C(=O)N3CCN(CCO)CC3)c2c1,?,?,–,?,–,–
COC(=O)CCSc1cc(NCCOC(C)=O)c([N+](=O)[O-])c2nonc12,–,–,–[10 µM],–,–,–
CS/C(=C\[N+](=O)[O-])Nc1ccc(F)cc1,–,–,–,16µM,?,–
COc1ccc(OC)c(C2C=C(c3ccc(C)c(C)c3)Nc3nnnn32)c1 (stereo unspecified),–,?,–,20µM,–,–
O=C(CCl)Nc1ccc(N2CCCCCC2)cc1,·,–,·,2.2µM,·,–
O=C(O)c1cccc(CSc2nnc(-c3ccco3)o2)c1,–,–,–,–,–,–
CC(C#N)Sc1nc2ccccc2c(=O)n1-c1ccccc1 (stereo unspecified),–,–,–,4.5µM,–,–
Cc1c(Cl)cccc1NC(=S)Nn1cnnc1,·,–,?,13µM,–,–
CCc1ccc(OCCCC(=O)Nc2nnc(C3CCCO3)s2)cc1 (stereo unspecified),·,–,–[10 µM],?,–[9.22 µM],–
CCOc1ccc2nc(NC(=O)CC3Oc4ccccc4NC3=O)sc2c1 (stereo unspecified),·,–,–[10 µM],·,–[9.22 µM],–
CC1(C)SC(=S)N(/N=C/c2ccccc2)C1N(O)C(=O)Nc1ccc([N+](=O)[O-])cc1 (stereo unspecified),–,–,–[10 µM],?,–,–
COc1cccc(-n2nc(C#N)c(Cl)cc2=O)c1,·,–,–,–,3.5µM,–
Cc1nc2ccccn2c1C(=O)NN,·,–,–[10 µM],2.2µM,–,–
NC(=O)Cn1c(=O)n(Cc2ccco2)c(=O)c2c3c(sc21)CCCCC3,–,–,–,11.2µM,–,?
Cc1ccc(O)c(NC2=C(Cl)C(=O)N(Cc3ccccc3)C2=O)c1,·,22µM,–,2.8µM,?,?
Nc1cccc(-c2nnc3n2CCCCC3)c1,·,?,–,–,–,–

# High-throughput results deposited in PubChem BioAssay by National Center for Advancing Translational Sciences (NCATS).
